From publication PMC7862700, “An all-to-all approach to the identification of sequence-specific readers for epigenetic DNA modifications on cytosine” come the findings set out here.

What all share (experiment): DAPPL (digital affinity profiling via proximity ligation, sequencing); 10 mM Tris-HCl pH 7.5, 50 mM NaCl, 1 mM DTT, 4% glycerol, room temperature, 30 min; GST-TFs on glutathione beads, 16-mer random dsDNA library, 0.1% formaldehyde crosslink after washing; high values mean tight binding
What all share (details): protein: recombinant; tags: N-terminal GST; dsDNA, one strand shown

For one assay, the target named is T1, ERF (Homo sapiens, UniProt P50548 1-548).
T1 sequence: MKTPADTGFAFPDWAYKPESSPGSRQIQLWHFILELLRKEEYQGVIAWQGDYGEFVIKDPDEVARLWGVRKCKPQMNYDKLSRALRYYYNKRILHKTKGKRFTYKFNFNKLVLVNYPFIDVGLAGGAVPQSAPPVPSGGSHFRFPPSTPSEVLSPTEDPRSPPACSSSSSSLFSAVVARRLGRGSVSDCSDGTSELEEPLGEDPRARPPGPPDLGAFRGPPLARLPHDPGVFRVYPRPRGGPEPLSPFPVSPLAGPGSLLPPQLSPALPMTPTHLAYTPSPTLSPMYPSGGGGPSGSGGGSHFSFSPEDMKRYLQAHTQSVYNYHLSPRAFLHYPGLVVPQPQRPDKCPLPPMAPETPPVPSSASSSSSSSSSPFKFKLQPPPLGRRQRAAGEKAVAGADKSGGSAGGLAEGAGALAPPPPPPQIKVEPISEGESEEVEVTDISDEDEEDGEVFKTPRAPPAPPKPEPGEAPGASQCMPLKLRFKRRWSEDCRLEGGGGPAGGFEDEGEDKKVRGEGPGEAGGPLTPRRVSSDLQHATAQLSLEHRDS
The gist of the method:
(§1)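 Binding signal is each hexamer's read frequency for a factor divided by its frequency in the tag-only sample. The factors were GST-fused human transcription factors from yeast, captured on glutathione beads, DNA-barcoded and pooled with that sample. Pools were incubated with 200 nmole of a random double-stranded 16-mer DNA library in Tris/NaCl/DTT/glycerol buffer at room temperature for 30 min, then washed, crosslinked with 0.1% formaldehyde, proximity-ligated with BsaI/T4 ligase (1 h, 37 °C), PCR-amplified and sequenced on an Illumina NextSeq500.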

For a further assay, the target named is T2, ETV3L (Homo sapiens, UniProt Q6ZN32 1-361).
T2 sequence: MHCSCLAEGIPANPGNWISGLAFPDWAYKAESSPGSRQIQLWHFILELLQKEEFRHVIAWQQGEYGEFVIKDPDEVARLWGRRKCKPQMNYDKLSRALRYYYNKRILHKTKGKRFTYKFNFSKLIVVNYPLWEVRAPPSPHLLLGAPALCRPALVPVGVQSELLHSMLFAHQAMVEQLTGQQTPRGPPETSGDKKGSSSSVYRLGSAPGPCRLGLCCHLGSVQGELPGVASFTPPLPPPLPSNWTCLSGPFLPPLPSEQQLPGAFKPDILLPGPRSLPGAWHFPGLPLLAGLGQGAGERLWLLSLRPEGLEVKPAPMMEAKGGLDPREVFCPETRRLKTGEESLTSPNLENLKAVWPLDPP
A digest of the protocol: as §1

Another assay concerns the target T3, ETS2 (Homo sapiens, UniProt P15036 1-469).
T3 sequence: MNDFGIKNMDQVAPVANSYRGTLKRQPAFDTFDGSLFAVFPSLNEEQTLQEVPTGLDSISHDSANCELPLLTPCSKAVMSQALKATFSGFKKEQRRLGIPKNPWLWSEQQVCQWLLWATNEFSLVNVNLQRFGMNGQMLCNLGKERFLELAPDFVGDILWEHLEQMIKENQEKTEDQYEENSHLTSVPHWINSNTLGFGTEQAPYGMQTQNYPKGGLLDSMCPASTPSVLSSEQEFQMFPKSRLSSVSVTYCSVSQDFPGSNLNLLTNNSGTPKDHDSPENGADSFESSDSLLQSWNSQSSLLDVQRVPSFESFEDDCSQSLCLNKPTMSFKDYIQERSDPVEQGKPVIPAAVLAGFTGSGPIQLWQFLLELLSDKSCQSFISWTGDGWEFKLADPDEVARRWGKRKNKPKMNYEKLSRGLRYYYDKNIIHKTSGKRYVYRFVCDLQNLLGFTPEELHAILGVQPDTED
A digest of the protocol: as §1

The target of a further assay is T4, SPDEF (Homo sapiens, UniProt O95238 1-335).
T4 sequence: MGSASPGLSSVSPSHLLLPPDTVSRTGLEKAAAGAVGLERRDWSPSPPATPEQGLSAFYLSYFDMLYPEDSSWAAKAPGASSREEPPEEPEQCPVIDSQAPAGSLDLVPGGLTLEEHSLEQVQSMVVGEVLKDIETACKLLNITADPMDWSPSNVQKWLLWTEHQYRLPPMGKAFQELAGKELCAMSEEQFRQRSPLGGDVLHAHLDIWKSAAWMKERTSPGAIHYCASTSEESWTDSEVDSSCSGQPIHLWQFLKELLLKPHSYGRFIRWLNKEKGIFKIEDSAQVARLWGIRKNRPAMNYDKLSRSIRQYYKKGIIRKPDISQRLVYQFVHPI
A digest of the protocol: as §1

A further assay deals with T5, ETV7 (Homo sapiens, UniProt Q9Y603 1-341).
T5 sequence: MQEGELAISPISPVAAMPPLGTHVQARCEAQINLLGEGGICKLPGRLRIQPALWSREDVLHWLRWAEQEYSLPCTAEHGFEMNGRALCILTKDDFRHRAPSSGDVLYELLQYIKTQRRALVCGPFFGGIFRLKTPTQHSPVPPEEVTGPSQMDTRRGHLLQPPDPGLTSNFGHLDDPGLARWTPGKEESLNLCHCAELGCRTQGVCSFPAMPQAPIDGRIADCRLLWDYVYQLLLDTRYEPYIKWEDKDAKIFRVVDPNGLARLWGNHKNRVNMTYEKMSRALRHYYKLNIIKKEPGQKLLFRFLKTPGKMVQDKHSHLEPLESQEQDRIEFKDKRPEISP
The gist of the method: as §1

For another assay, the target named is T6, ELF5 (Homo sapiens, UniProt Q9UKW6-2 1-255).
T6 sequence: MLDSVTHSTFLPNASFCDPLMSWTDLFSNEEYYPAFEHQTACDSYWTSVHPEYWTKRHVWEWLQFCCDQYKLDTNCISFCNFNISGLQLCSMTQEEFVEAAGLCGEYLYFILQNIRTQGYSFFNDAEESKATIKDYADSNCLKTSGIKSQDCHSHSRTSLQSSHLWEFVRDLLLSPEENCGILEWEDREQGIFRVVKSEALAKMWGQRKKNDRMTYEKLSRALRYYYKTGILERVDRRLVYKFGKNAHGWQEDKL
The gist of the method: as §1

The target in a further assay is T7, ETV3 (Homo sapiens, UniProt P41162-2 1-143).
T7 sequence: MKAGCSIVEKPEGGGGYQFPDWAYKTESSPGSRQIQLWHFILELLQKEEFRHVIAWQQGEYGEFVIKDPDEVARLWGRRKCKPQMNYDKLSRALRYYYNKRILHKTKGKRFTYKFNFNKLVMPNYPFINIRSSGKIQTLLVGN
A digest of the protocol:
as §1

A further assay has as its target ETV6 (Homo sapiens, UniProt P41212 1-452). The gist of the method:
as §1

Sequence of ETV6 (P41212 whole entry): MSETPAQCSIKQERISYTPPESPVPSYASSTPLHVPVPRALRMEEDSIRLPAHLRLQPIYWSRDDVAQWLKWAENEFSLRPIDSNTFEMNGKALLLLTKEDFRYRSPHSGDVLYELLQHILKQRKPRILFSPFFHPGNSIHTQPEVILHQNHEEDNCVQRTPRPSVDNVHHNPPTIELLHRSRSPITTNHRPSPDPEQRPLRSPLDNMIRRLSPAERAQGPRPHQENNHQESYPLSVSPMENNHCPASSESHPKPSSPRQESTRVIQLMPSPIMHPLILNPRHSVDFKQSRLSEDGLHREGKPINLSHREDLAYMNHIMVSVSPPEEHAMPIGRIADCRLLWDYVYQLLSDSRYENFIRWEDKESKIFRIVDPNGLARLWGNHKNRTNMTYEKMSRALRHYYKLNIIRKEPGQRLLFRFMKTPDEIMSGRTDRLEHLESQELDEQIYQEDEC

Consider GTATAC, for which the binding signal was 1.41 fold enrichment (6-mer frequency, TF over GST control) with ERF; 1.16 fold enrichment (6-mer frequency, TF over GST control) with ETV3L; 1.32 fold enrichment (6-mer frequency, TF over GST control) with ETS2; 1.3 fold enrichment (6-mer frequency, TF over GST control) in the assay with SPDEF; 1.2 fold enrichment (6-mer frequency, TF over GST control) in the assay with ETV7; 1.31 fold enrichment (6-mer frequency, TF over GST control) with ELF5. Further, the binding signal is 1.23 fold enrichment (6-mer frequency, TF over GST control) in the assay with ETV3 and 1.19 fold enrichment (6-mer frequency, TF over GST control) with ETV6.
With CGTCAA, the binding signal with ERF was 1.13 fold enrichment (6-mer frequency, TF over GST control); with ETV3L it was 1.09 fold enrichment (6-mer frequency, TF over GST control); in the assay with ETS2, 1.16 fold enrichment (6-mer frequency, TF over GST control); with SPDEF, 1.15 fold enrichment (6-mer frequency, TF over GST control); in the assay with ETV7, 1.09 fold enrichment (6-mer frequency, TF over GST control); with ELF5, 1.08 fold enrichment (6-mer frequency, TF over GST control). In addition, the binding signal is 1.06 fold enrichment (6-mer frequency, TF over GST control) with ETV3 and 1.15 fold enrichment (6-mer frequency, TF over GST control) with ETV6.
Turning to TGTCTA, the binding signal with ERF is 1.21 fold enrichment (6-mer frequency, TF over GST control); with ETV3L, 1.08 fold enrichment (6-mer frequency, TF over GST control); in the assay with ETS2, 1.18 fold enrichment (6-mer frequency, TF over GST control); in the assay with SPDEF it was 1.2 fold enrichment (6-mer frequency, TF over GST control); with ETV7, 1.28 fold enrichment (6-mer frequency, TF over GST control); with ELF5, 1.24 fold enrichment (6-mer frequency, TF over GST control). Also, the binding signal is 1.23 fold enrichment (6-mer frequency, TF over GST control) with ETV3 and 1.07 fold enrichment (6-mer frequency, TF over GST control) in the assay with ETV6.
Regarding GAACTT, the binding signal in the assay with ERF was 1.56 fold enrichment (6-mer frequency, TF over GST control); in the assay with ETV3L, 1.58 fold enrichment (6-mer frequency, TF over GST control); with ETS2 it was 1.61 fold enrichment (6-mer frequency, TF over GST control); with SPDEF, 1.61 fold enrichment (6-mer frequency, TF over GST control); with ETV7, 1.62 fold enrichment (6-mer frequency, TF over GST control); in the assay with ELF5, 1.96 fold enrichment (6-mer frequency, TF over GST control). In addition, the binding signal was 1.69 fold enrichment (6-mer frequency, TF over GST control) with ETV3 and 1.73 fold enrichment (6-mer frequency, TF over GST control) in the assay with ETV6.
Regarding CCTCTG, the binding signal in the assay with ERF is 1.65 fold enrichment (6-mer frequency, TF over GST control); in the assay with ETV3L, 1.36 fold enrichment (6-mer frequency, TF over GST control); with ETS2 it was 1.42 fold enrichment (6-mer frequency, TF over GST control); in the assay with SPDEF it was 1.54 fold enrichment (6-mer frequency, TF over GST control); in the assay with ETV7, 1.79 fold enrichment (6-mer frequency, TF over GST control); in the assay with ELF5, 1.5 fold enrichment (6-mer frequency, TF over GST control). Further, the binding signal with ETV3 is 1.64 fold enrichment (6-mer frequency, TF over GST control); in the assay with ETV6, 1.39 fold enrichment (6-mer frequency, TF over GST control).
For the sequence TTGCAA, the binding signal is 1.15 fold enrichment (6-mer frequency, TF over GST control) in the assay with ERF; 1.19 fold enrichment (6-mer frequency, TF over GST control) with ETV3L; 1.1 fold enrichment (6-mer frequency, TF over GST control) with ETS2; 1.25 fold enrichment (6-mer frequency, TF over GST control) in the assay with SPDEF; 1.19 fold enrichment (6-mer frequency, TF over GST control) with ETV7; 1.12 fold enrichment (6-mer frequency, TF over GST control) with ELF5. For the same sequence, the binding signal in the assay with ETV3 is 1.18 fold enrichment (6-mer frequency, TF over GST control); with ETV6, 1.16 fold enrichment (6-mer frequency, TF over GST control).
As to CTCATA, the binding signal is 1.35 fold enrichment (6-mer frequency, TF over GST control) with ERF; 1.3 fold enrichment (6-mer frequency, TF over GST control) in the assay with ETV3L; 1.35 fold enrichment (6-mer frequency, TF over GST control) with ETS2; 1.33 fold enrichment (6-mer frequency, TF over GST control) in the assay with SPDEF; 1.32 fold enrichment (6-mer frequency, TF over GST control) with ETV7; 1.39 fold enrichment (6-mer frequency, TF over GST control) in the assay with ELF5. The binding signal with ETV3 was 1.26 fold enrichment (6-mer frequency, TF over GST control); with ETV6, 1.27 fold enrichment (6-mer frequency, TF over GST control).
Regarding TATTAG, the binding signal with ERF is 1 fold enrichment (6-mer frequency, TF over GST control); with ETV3L, 1.04 fold enrichment (6-mer frequency, TF over GST control); with ETS2, 1.06 fold enrichment (6-mer frequency, TF over GST control); with SPDEF, 1.06 fold enrichment (6-mer frequency, TF over GST control); with ETV7 it was 1.03 fold enrichment (6-mer frequency, TF over GST control); in the assay with ELF5 it was 1.06 fold enrichment (6-mer frequency, TF over GST control). In addition, the binding signal with ETV3 is 1.05 fold enrichment (6-mer frequency, TF over GST control); with ETV6, 1.05 fold enrichment (6-mer frequency, TF over GST control).
